# HSD17B inhib: inhibitors of human HSD17B10 dehydrogenase. actives 7.6% (n = 75,000). recombinant HSD17B10, NADH fluorescence kinetic. AID 893. Q99714. Potency, µM (top dose mostly 57.1 µM), most hits filed as inhibitors;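 also: the protocol describes HADH2 (HSD17B10) and not the HSD17B4 of the title; nearly all actives have a fitted effect of over 70% in size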
#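 Activity followed as NADH fluorescence increase (ex 360, em 450 nm) every 30 seconds for 4 min, using final 90 uM beta-hydroxybutyryl CoA and 1 mM NAD+. Recombinant His-tagged enzyme, 20 nM, pH 9.0 Tris buffer, 15 min compound preincubation.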
# CRE Fsk mod: CRE-bla signaling modulation under forskolin stimulation; CHO CRE-bla reporter (cAMP response element driving beta-lactamase), forskolin EC10, beta-lactamase ratio; Potency, µM (titrated, usually from 38.2 µM), hits mostly activators; AID 662; actives 2.5% (n = 71,000); active = well fitted activation curve with a large enough effect in the signal ratio, with a control signal flat, not every such curve was filed as active; inconclusive = small, poorly fitted or top-dose-only effect, or effect the other way, or a change in a side signal; the % refers to the signal ratio
#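 Forskolin analogue NKH 477 at EC10 stimulated CRE-driven beta-lactamase in CHO cells alongside compound dilution series. Beta-lactamase was measured with CCF4, excitation 405 nm, emission ratio 460/530 nm.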
# A350 autofl: compounds fluorescent in Alexa 350 spectral region | Compound autofluorescence, 340/450 nm, Alexa 350 dye-equivalents; active compounds read high | max dye-equivalent concentration, M | actives 11% (n = 59,000) | AID 590; in the data active = max dye-equivalent concentration above about 10 nM; inconclusive = mostly about 1.1 nM to 9.6 nM
# 4-MU autofl: 4-MU region autofluorescence; compound autofluorescence, 340/450 nm, 4-MU equivalents; active compounds read high; max dye-equivalent concentration, M; actives 11% (n = 59,000); in the data active = max dye-equivalent concentration above about 10 nM; inconclusive = mostly about 1.1 nM to 9.6 nM
#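 Compounds in 100 mM Tris, pH 8.0, sat 15 min at room temperature before fluorescence was read at 340 nm excitation/450 nm emission; a per-plate six-point 4-MU standard curve converted signals to dye-equivalent concentration at each compound concentration.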
# HADH2 inh: HADH2 (human) dehydrogenase inhibition; Potency, µM (highest dose often 57.1 µM), hits mostly inhibitors; Q99714; actives 3.4% (n = 73,000); recombinant HADH2, NADH fluorescence, beta-hydroxybutyryl-CoA; also: nearly all actives have a fitted effect of over 60% in size
# Target sequence (Q99714 whole entry, looked up, one chain of several): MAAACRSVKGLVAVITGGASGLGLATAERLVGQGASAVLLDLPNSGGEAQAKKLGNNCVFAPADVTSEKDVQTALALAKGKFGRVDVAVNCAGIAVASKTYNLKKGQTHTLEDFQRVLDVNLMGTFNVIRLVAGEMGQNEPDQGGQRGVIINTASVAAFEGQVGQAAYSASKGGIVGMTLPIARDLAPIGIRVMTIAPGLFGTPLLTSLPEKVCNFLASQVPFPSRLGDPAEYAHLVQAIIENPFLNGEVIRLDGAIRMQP
#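 Read-out: 360 nm excitation, 450 nm emission, kinetic over 4 min. Conditions: His-tagged human HADH2 20 nM, pH 9.0 Tris with Tween-20, 1 mM NAD+, 90 uM beta-hydroxybutyryl-CoA.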
# AID923: qHTS Assay for Allosteric/Competitive Inhibitors of Caspase-1: Spectroscopic Profiling in AFC Spectral Region; compound fluorescence, AFC spectral region (405/520 nm); Potency, µM (doses to about 57.5 µM), usual class: activators; actives 1.1% (n = 75,000)
#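 Titrations up to 57 uM read every 20 sec for 3 min (405/520 nm) with 50 nM caspase 1 and 5 uM Ac-WEHD-AFC, pH 7.5 HEPES buffer. Fluorescence-vs-time intercept gave baseline, scaled against on-plate AFC standard.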
# A number is an active result; i = inactive; ? = inconclusive; nt = no result shown; ! = repeats disagree; [ ] = remark or other dose. The list is not random: actives were taken first. Their share in the collection is about 14%. Unless noted, calls follow the shape of the dose curve; as a rule, active = well fitted curve in the direction sought with a large enough effect; inconclusive = small, poorly fitted or top-dose-only effect, or another doubt; inactive = no such curve, though single readings can be large; an effect the other way counts as inactive or inconclusive.
SMILES,HSD17B inhib,CRE Fsk mod,A350 autofl,4-MU autofl,HADH2 inh,AID923
CC1CN(c2oc(-c3cccs3)nc2C#N)CC(C)O1 (stereo unspecified),nt,nt,1.7e-06M,1.5e-06M,nt,nt
CC(=O)n1cc(Nc2ccccc2C(=O)O)c2ccccc21,25µM,i,nt,nt,20µM,i
Cc1ncc(CSc2ccccc2N)c(CO)c1O,i[11.4 µM],i[7.6 µM],i,i,i[11.4 µM],i[11.5 µM]
O=C(Nc1ccon1)c1cnc2sccn2c1=O,25.1µM,i,1.15e-08M,1.15e-08M,25.1µM,i
O=C(O)CC[P+](c1ccccc1)(c1ccccc1)c1ccccc1,i[11.4 µM],?,i,i,i[11.4 µM],i[11.5 µM]
COc1ccccc1-c1c(C)nn2c(N3CCCCCC3)cc(C)nc12,?,?,nt,nt,?,i
COc1ccc(OC)c2c1CC(C)(C)NC2=O,32µM,i,nt,nt,25µM,i
N#CCCSc1ncnc2c1oc1ccccc12,i,?,5.2e-08M,3.1e-08M,i,i
O=c1c2c3c(sc2n2cnnc2n1-c1ccccc1)N(Cc1ccccc1)CCC3,?,i,1.1e-07M,1.1e-07M,i,i
CCOCCCNC(=O)C1CCN(S(=O)(=O)N2CCCCC2)CC1,i,i,1e-08M,?,i,i
CCOc1ccc(N2CC(C(=O)Nc3ccccc3F)CC2=O)cc1 (stereo unspecified),i,i,i,i,i,i
Cc1nnc(NC(=O)c2ccco2)s1,i,i,nt,nt,i,i
Cc1oc(-c2ccc(F)cc2)cc1-c1nn2c(-c3ccoc3C)nnc2s1,?,?,i,i,25µM,i
CCC1c2ccc(C)n2CCN1C(=O)Nc1ccccc1OC (stereo unspecified),32µM,i,2.1e-08M,1.8e-08M,i,i
CCOc1ccc2[nH]c(=O)c(CN(Cc3ccccc3)C(=O)N3CCCC3)cc2c1,?,i,8.8e-08M,7.4e-08M,i,i
COc1cc(OC)c2c(c1Cl)O[C@@]1(C2=O)[C@H](C)CC(=O)C[C@@H]1OC,13µM,i,1.2e-08M,1.4e-08M,i,i
CCn1c2ccccc2c2cc(C3C(C#N)=C(N)OC4=C3C(=O)CC(C)(C)C4)ccc21 (stereo unspecified),i,i,i,i,i,i
CCN1CCN(c2nc3c(C)cccn3c(=O)c2/C=C(\C#N)S(=O)(=O)c2ccc(C)cc2)CC1,nt,nt,2.7e-08M,2.3e-08M,nt,nt
Cc1ccc2c(c1)-c1cc(C)nn1C(c1sccc1C)N2 (stereo unspecified),32µM,?,8.6e-08M,8.9e-08M,i,i
CCOC(=O)c1cc2c(=O)n(C)c3ccccc3c2s1,?,?,1.9e-08M,1.9e-08M,i,i
CCN1C(=O)[C@H]2[C@H]3[C@H](O)[C@H](O)C/C(=N/NC(=O)OCc4ccc(OC)cc4)[C@@H]3CC[C@@H]2C1=O,i[11.4 µM],nt,nt,nt,i[11.4 µM],i[11.5 µM]
O=C1c2cccc3c(N4CCCCC4)ccc(c23)C(=O)N1c1ccccn1,i,?,2.82e-08M,2.21e-08M,i,i
CC(=O)N1CCC2(CCCN(C(c3ccccc3)c3ccccc3)C2)CC1,i,?,i,i,i,i
CCNc1nc(CC)nc2c1oc1ccccc12,i,7.9µM,4.5e-08M,2.1e-08M,i,i
Cc1cc(NC(=O)c2cc(C3CC3)on2)no1,i,i,nt,nt,i,i
SMILES,HSD17B inhib,CRE Fsk mod,A350 autofl,4-MU autofl,HADH2 inh,AID923
O=C(O)c1ccccc1NS(=O)(=O)c1ccc(Cl)c(Cl)c1,i,nt,nt,nt,i,i
NC(=O)CCc1c[nH]c2ccccc12,i,i,nt,nt,i,i
CCCc1cc(=O)n2[nH]c(C)cc2n1,25µM,i,i,i,i,i
NC(=Nc1ccccc1)NC(=O)c1nc(Cl)c(N)nc1N,?,?,3.9e-07M,3.8e-07M,?,i
O=C(NCc1cccnc1)c1cnc2sccn2c1=O,31.6µM,i,nt,nt,25.1µM,i
Nc1ncnc2nc(Cl)[nH]c12,i,nt,nt,nt,nt,i
O=c1c2c(nc3nc(Cc4ccccc4)[nH]n13)CCC2,i,i,i,i,i,i
CCCC(C(=O)NCc1ccc(OC)cc1)N(Cc1ccco1)C(=O)c1snc(C(N)=O)c1N (stereo unspecified),?,?,8.1e-08M,6.9e-08M,i,i
COc1ccc(Cc2nnc(NC(=O)Cc3cccs3)s2)cc1OC,20µM,?,i,i,13µM,i
Cc1noc(C)c1COc1ccc(C(=O)NCc2ccccn2)cc1,i,i,i,i,i,i
COc1ccc(-c2cc3nc4c(c(=O)n3[nH]2)CCC4)cc1,13µM,?,i,i,?,i
Cc1ccc(-c2[nH]n3c(=O)c4c(nc3c2C)CCCC4)cc1,10µM,i,i,i,?,i
CCCC[C@H]1C[C@@H]1[C@@H]1N(P(=O)(c2ccccc2)c2ccccc2)C[C@@](O)(c2ccccc2)CC12CC2,i,i,nt,nt,i,i
Cc1oc2cc(OCC(=O)O)ccc2c(=O)c1Oc1ccccc1,i,i,?,?,i,i
CC(C)(C)OC(=O)N1CCOCCOCCN(C(=O)OC(C)(C)C)CCOCC1,i,i,i,i,i,i
O=C1C(Cl)=C(NC2CCc3ccccc32)C(=O)c2ncccc21 (stereo unspecified),i,?,nt,nt,i,i
COc1ccc(-c2cc(C(=O)Nc3cnn(Cc4ccccc4C)c3)no2)cc1OC,25µM,i,i,i,i,i
CS(=O)(=O)Nc1ccc(N2CCCCC2)c(Cl)c1,i,i,i,i,i,i
Cn1c(C(=O)NCCCN2CCOCC2)cc2c(=O)n(C)c3ccccc3c21,7.9µM,?,nt,nt,?,i
CCOc1cc2[nH]c(=O)n(CCCC(=O)NCc3ccco3)c(=O)c2cc1OCC,25µM,i,?,?,i,i
O=C(c1cccc(F)c1)N1CCC[C@@]2(CCN(c3ncccn3)C2)C1,?,i,i,i,i,i
CC(C)Cn1c(-c2ccc(Cl)cc2)cnc1SCC(=O)N1CCOCC1,i,i,i,i,i,i
COc1ccc2c(c1)c(C(=O)CNc1nc(C)cs1)c(C)n2C,16µM,i,i,i,i,i
CCn1c(SCC(=O)Nc2cc(NC(C)=O)ccc2OC)nnc1-c1ccncc1,i,i,i,i,i,i
CON,i,nt,nt,nt,nt,i
SMILES,HSD17B inhib,CRE Fsk mod,A350 autofl,4-MU autofl,HADH2 inh,AID923
CCOC(=O)N1CCN(c2ncnc3c2[nH]c2ccc(OC)cc23)CC1,nt,nt,1.6e-07M,1.4e-07M,nt,nt
COc1ccc(Oc2ncc3nc(-c4ccccc4)c(=O)n(C4CC4)c3n2)cc1,?,?,?,?,i,i
O=CNc1ccccc1,i,i,nt,nt,i,i
Cc1nnc(SCCn2c(N3CCCC(C)C3)nc3c2c(=O)n(C)c(=O)n3C)s1 (stereo unspecified),i,i,nt,nt,i,i
COC(=O)[C@]1(C)CCC(c2ccc(C)cc2)=C(CC(=O)O)C1,i[11.4 µM],i[7.6 µM],i,i,i[11.4 µM],i[11.5 µM]
O=C(NCCCN1CCOCC1)c1ccc(Cc2nc3ccccc3[nH]2)cc1,i,nt,nt,nt,i,i

# Screening data (PubChem)
